From PubChem BioAssay (NCI)
This is part of a sample that, as a whole, favours compounds with a hit. Of some 83,000 tested, about 20% had one in any assay.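 Percent growth is the endpoint: 0 to 100 indicates growth inhibition (40 means 60% inhibition), 0 means no net growth, and negative values indicate cell death.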 Unmarked numbers belong to inactive results. Active and inactive are the calls of the source. The calls were made as follows: active = growth percent below 10; inactive = the rest.

Legend:
Assay in all cases: NCI-60 one-dose screen, 48 h (100 = growth as untreated, 0 = no growth, -100 = all killed)
Conditions in all cases: 10 µM unless noted
DU-145 prostate = system: DU-145 prostate
K-562 leukemia = system: K-562 leukemia
MALME-3M melanoma = system: MALME-3M melanoma
MDA-MB-231 breast = system: MDA-MB-231 breast
RXF 393 renal = system: RXF 393 renal
SF-268 CNS = system: SF-268 CNS
SF-295 CNS = system: SF-295 CNS
SF-539 CNS = system: SF-539 CNS
UACC-257 melanoma = system: UACC-257 melanoma
M14 melanoma = system: M14 melanoma
HCT-15 colon = system: HCT-15 colon
HT29 colon = system: HT29 colon
SNB-75 CNS = system: SNB-75 CNS
SNB-19 CNS = system: SNB-19 CNS
U251 CNS = system: U251 CNS
PC-3 prostate = system: PC-3 prostate
SK-MEL-5 melanoma = system: SK-MEL-5 melanoma
UACC-62 melanoma = system: UACC-62 melanoma
LOX IMVI melanoma = system: LOX IMVI melanoma
SK-MEL-28 melanoma = system: SK-MEL-28 melanoma

Row | SMILES | growth (DU-145 prostate) | growth (K-562 leukemia) | growth (MALME-3M melanoma) | growth (MDA-MB-231 breast) | growth (RXF 393 renal) | growth (SF-268 CNS) | growth (SF-295 CNS) | growth (SF-539 CNS) | growth (UACC-257 melanoma) | growth (M14 melanoma) | growth (HCT-15 colon) | growth (HT29 colon) | growth (SNB-75 CNS) | growth (SNB-19 CNS) | growth (U251 CNS) | growth (PC-3 prostate) | growth (SK-MEL-5 melanoma) | growth (UACC-62 melanoma) | growth (LOX IMVI melanoma) | growth (SK-MEL-28 melanoma)
1 | CCCCn1c(=O)c2c(nc3n2CCCN3CCc2ccc(OCC(=O)NCCN(CC)CC)cc2)n(CCCC)c1=O | 66.1% | -6.6% (active) | -52.9% (active) | 14.4% | 47.2% | 63.2% | -22.3% (active) | 54.7% | -39% (active) | -79.2% (active) | 1.38% (active) | 5.96% (active) | 44.6% | 65.3% | 24.6% | 47.7% | 28.3% | 20.7% | 11% | -36.4% (active)
2 | COc1ccc(NC(=O)CSc2nnc(-c3cc(-c4ccccc4)nc4ccccc34)n2-c2ccccc2)cc1 | 99.7% | 84.8% | 88.7% | 89.3% | 99% | 90.8% | 97.4% | 100% | 99.2% | 98.1% | 95.4% | 106% | 79.3% | 93.5% | 100% | 73.2% | 90.8% | 73.8% | 97.3% | 95.7%
3 | OC(COc1ccccc1Cl)COc1ccccc1Cl | 116% | 100% | 96.8% | 101% | 96.7% | 97.3% | 104% | 95.5% | 120% | 93.2% | 86.1% | 92.5% | 85.4% | 108% | 91.5% | 95.9% | 96.8% | 92% | 85.3% | 94.2%
4 | CCCCn1c(=O)c2c(nc(NCCc3ccc(O)c(O)c3)n2CCC)n(CCCC)c1=O | 74.8% | 37.7% | 101% | 58.6% | 66.3% | 74.6% | 94.7% | 87.7% | 89.6% | 75.9% | 39.4% | 70.9% | 68.8% | 92.3% | 77.2% | 43.9% | 83.1% | 86.2% | 57.4% | 86.9%
5 | N#C/C(=C\c1ccc2c(c1)OCO2)n1nnc2cc(F)c(F)cc21 | 36.7% | 18% | 70.8% | 80.1% | 32.3% | 74.3% | 102% | 84.5% | 75% | 57% | 40.5% | 30.3% | 20.6% | 82.3% | 83.8% | 51.4% | 75.5% | 47.6% | 57.3% | 92.5%
6 | NC1=NCc2nc3ccccc3c(=O)n2C1 | 113% | 87.3% | 104% | 85.7% | 91.4% | 112% | 96.1% | 107% | 95.1% | 102% | 99.2% | 103% | 98.6% | 106% | 103% | 112% | 107% | 92.3% | 99.3% | 117%
7 | O=C(CSc1nccc(Nc2ccc(S(=O)(=O)Nc3nccs3)cc2)n1)c1ccc(F)cc1 | 105% | 113% | 103% | 113% | 112% | 105% | 103% | 100% | 96.5% | 101% | 98.1% | 106% | 94% | 100% | 102% | 96.1% | 98.7% | 94.5% | 97.5% | 106%
8 | CC(C)(C)c1ccc(/C=C/C(=O)Nc2ccc(O)cc2)cc1 | 70.3% | 4.2% (active) | 67% | 53% | 90.9% | 59.7% | 79.5% | 40.6% | 64.9% | 28.4% | 43.4% | 18.7% | 96.6% | 83.3% | 72.8% | 59% | 51.4% | 55.1% | -3.96% (active) | 86.5%
9 | Clc1cccc(Cl)c1C(Nc1nc2ccccc2s1)Nc1nc2ccccc2s1 | 131% | 79.6% | 123% | 104% | 104% | 105% | 143% | 93.6% | 102% | 122% | 83.6% | 108% | 80.8% | 99.1% | 94.7% | 74.2% | 88.4% | 95.7% | 86.1% | 109%
10 | COc1ccc2c(c1)C(=O)/C(=C/c1ccc(OCC(=O)Nc3nccs3)cc1)O2 | -37.4% (active) | -27.3% (active) | -42.2% (active) | 46.2% | 31.8% | -68.5% (active) | 57.5% | -85% (active) | 84.9% | 37.3% | 76.2% | 3.69% (active) | -90.7% (active) | 78.6% | 4.62% (active) | -62% (active) | 100% | 74.2% | -58.2% (active) | 103%
11 | CCN(CC)c1ccc2nc3c4ccccc4c(=NC(=O)c4ccccc4-c4c5ccc(N(CC)CC)cc5[o+]c5cc(N(CC)CC)ccc45)cc-3oc2c1 | -89.4% (active) | -85.7% (active) | 54.9% | 52.8% | 61.6% | 60.5% | -50.3% (active) | 67% | 49.7% | -3.37% (active) | 6.13% (active) | 1.92% (active) | 67.7% | -22.3% (active) | 20.5% | 12.1% | -69.8% (active) | 67.5% | -30.4% (active) | 97.4%
12 | CCOC(CN=Cc1cc(C)c2[nH]c3ccccc3c2c1C)OCC | 101% | 95.1% | 124% | 108% | 102% | 92.5% | 92.4% | 100% | 90.3% | 94.4% | 97.8% | 108% | 88.9% | 91.9% | 89.5% | 101% | 105% | 71.3% | 96.3% | 103%
13 | O=C(Nc1cccc2c(O)c(N=Nc3ccc(S(=O)(=O)Nc4nccs4)cc3)cc(N=Nc3ccc(S(=O)(=O)Nc4nccs4)cc3)c12)C(Cl)Cl | 33.8% | 143% | 138% | 92.3% | 71.2% | 66.2% | 78.2% | 86.6% | 80.6% | 110% | 60.2% | 62.8% | 83% | 73.6% | 63.1% | 15.7% | 85.2% | 89% | 66.7% | 82.9%
14 | Cc1cc(=O)[nH]c(N=Nc2c(O)[nH]c3ccccc23)n1 | 117% | 116% | 127% | 97.2% | 117% | 105% | 114% | 105% | 112% | 100% | 109% | 106% | 105% | 103% | 103% | 97.9% | 103% | 106% | 99.8% | 111%
